The values that follow come from PubChem BioAssay AID1578 (Sanford-Burnham Center for Chemical Genomics, 2009).

The whole screen tested about 290,000 compounds, of which about 3,000 (1%) were called active. The list comes from a sample in which actives are over-represented; it also holds similar structures and randomly drawn compounds. Values without a mark were called inactive. No stated cut-off is given here; in the data, active means inhibition mostly above about 36% (no sharp cut-off); inactive means mostly below about 34%.

A short description of the assay: NOD1 signaling inhibitors, primary screen, cell-based, luminescence, uHTS (AID 1578).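 Further: HEK-293T reporter cells stimulated with the NOD1 agonist gamma-tri-DAP.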 To be noted: NOD1-driven NF-kB luciferase reporter cells, at 4 µM, stronger effect = higher value. A general note: In a reporter assay the amount or activity of a reporter protein is the signal.
For the compound `Cc1[nH]c(-c2ccc(F)cc2)cc1C(=O)N1CCN(c2ccccc2)CC1`, the inhibition is -4.4%.
With `Cn1nnnc1SCCNCc1ccncc1` the figure was -3.9%; with `COc1cc(CNCc2cc(OC)ccc2OC)cc(OC)c1`, -5.3%; with `Nc1ccc(-c2ccc(C(=O)O)s2)cn1`, -26.1%.
The same measure for `N#CC(C#N)=C1C=CC=CN1/C(=C\c1ccco1)C(=O)c1ccccc1`: -25.3%.
With `COc1ccc(C2NCCn3cccc32)cc1` (stereo not drawn) the figure was 112% (active); with `CCc1ccc(NC(=O)C2CCN(S(=O)(=O)c3ccc4c(c3)NC(=O)C(C)S4)CC2)cc1` (stereo not drawn), 30.4%.
As for `C[C@H](NC(=O)[C@@H]1Cc2ccccc2CN1)C(=O)NC1CCCC1`, the inhibition was -25.1%.
The same measure for `COc1cc(C(=O)Nc2scc(-c3ccc(C)cc3)c2C(=O)O)cc(OC)c1OC`: 12.7%; for `CC1CCCCC1NC(=S)Nc1ccc(Cl)cc1Cl` (stereo not drawn): 42.2% (active); for `CCOC(=O)c1c(CCl)nc2ccccc2c1C`: -9.2%.
The same measure for `CN(C)C(=O)CN1CCN(c2nc3nonc3nc2N2CCCCC2)CC1`: -28.9%.
On to `CCc1ccc(/C=C(\Cl)c2nc3cc(Cl)ccc3c(=O)[nH]2)cc1`, for which the inhibition is -10.4%.
Regarding `CC(C)Cn1c(N)c(C(=O)COC(=O)c2ccccc2Cl)c(=O)n(C)c1=O`, the inhibition was -12.9%.
Take `Cc1ccsc1C(=O)NNC(=O)C1C2C=CC(C2)C1C(=O)O` (stereo not drawn): the inhibition was 72.2% (active).
Take `Cc1ccc2cc(CCl)c(Cl)nc2c1`: the inhibition is 50.2% (active).
As for `COc1ccc2c(C)cc(SCC(=O)Nc3cc(C(N)=O)cc(C(N)=O)c3)nc2c1`, the inhibition was -7%.
The same measure for `CN1CCN(C(=S)c2ccc(Cl)cc2)CC1`: 1.9%.
On to `COc1cccc(C(=O)N/N=C/C(Br)=C/c2ccccc2)c1`, for which the inhibition is 63.6% (active).
Regarding `COc1ccc(OC)c(NC(=O)CNC(=O)Cn2cnc3sc(C)cc3c2=O)c1`, the inhibition is -3.5%.
Regarding `Cc1cc(C)c(C2C(C#N)=C(N)Oc3n[nH]c(C)c32)cc1CN1CCOCC1` (stereo not drawn), the inhibition was -16%.
For the compound `COc1ccc(Oc2nc3c(c(=O)n(C)c(=O)n3C)n2C)cc1`, the inhibition is 18.3%.
For `CC(NS(=O)(=O)c1ccc(NC(=O)N2CCCCC2)cc1)c1ccccc1` (stereo not drawn), the inhibition was -19.3%.
On to `C#CCSc1nnc(-c2c[nH]c3ccccc23)n1C`, for which the inhibition is -40.9%.
In the case of `NNC(=O)CCN1CCN(Cc2ccccc2)CC1`, the inhibition was 45.4% (active).
Regarding `Cc1ccc(CNC(=O)CCS(=O)(=O)c2cc3c(cc2Cl)NC(=O)CO3)cc1`, the inhibition was -6.8%.
The same measure for `Cc1ccccc1C(=O)Nc1c(C)[nH]c(=O)[nH]c1=O`: -1.1%.
The same measure for `O=c1c(Cl)c(N2CCCCC2)cnn1-c1nc2ccccc2[nH]1`: 74.8% (active).
Regarding `O=c1ccnc(SCCC(F)=C(F)F)[nH]1`, the inhibition was -43.9%.
With `CC1CCN(c2nc(-c3ccccc3)c(C#N)c(=O)[nH]2)CC1`, the inhibition is 34.5%.
With `CC(=O)c1cccc(NC(=O)Nc2ccc(C(=O)N3CCOCC3)cc2)c1` the figure was 5.9%; with `Cc1ccc(NC(=O)c2cc3c(s2)CCCC3)cc1`, -69.9%.
With `O=C(NC1CCN(S(=O)(=O)c2cccc(F)c2)CC1)c1ccc(F)cc1` the figure was -9.7%.
Turning to `Cc1c(C)c2ccc(O)c(CN3CCN(C)CC3)c2oc1=O`, the inhibition is 2%.
`Fc1ccc(-c2noc(-c3ccc4c(c3)CCO4)n2)cc1`: the inhibition is -17.4%.
With `COc1ccc(C2NC(=S)NC(O)(C(F)(F)F)C2C(=O)c2cccs2)cc1` (stereo not drawn) the figure was -33.8%; with `Cc1cc(SCC(=O)c2cccs2)n2nc(C)c(-c3ccccc3)c2n1`, 20.3%.
`O=S(=O)(NCc1nc2ccccc2[nH]1)c1ccccc1`: the inhibition was -21.9%.
With `CCN1/C(=C/C=C/C=C/c2sc3ccccc3[n+]2CC)Sc2ccccc21` the figure was 66.1%.
As to `O=C(CN1CCOCC1)N/N=C/c1ccc(-c2cccc(Cl)c2Cl)o1`, the inhibition is -9.3%.
In the case of `O=C(O)c1cccc(Nc2ccc([N+](=O)[O-])cn2)c1`, the inhibition is -19.2%.
With `CCc1nnc(NC(=O)CCC(=O)NC2CCCc3ccccc32)s1` (stereo not drawn) the figure was -15.7%; with `Cc1ccc(Cl)cc1NC(=O)C1CCCN(S(=O)(=O)c2c(C)noc2C)C1` (stereo not drawn), -22.6%.
With `COc1ccc(NC(=O)C(NC(=O)c2ccc(=O)[nH]c2)c2ccccc2)cc1` (stereo not drawn) the figure was -7.3%.
As for `Cc1cccc(Nc2ncnc(N)c2[N+](=O)[O-])n1`, the inhibition is 28.6%.
With `O=C(c1ccccc1)N1CCCCC(Cl)C1=O` (stereo not drawn) the figure was -29.3%.
With `Cc1cccc(CSC(Nc2ccc(F)cc2)=C(C#N)C#N)c1` the figure was 83.7% (active); with `Cc1ccc(C(=O)Nc2cccc(C(F)(F)F)c2)cc1Nc1ccccn1`, -7.5%.
The same measure for `CC12CCC(C(=O)O)(c3nc(C#N)c(C#N)nc31)C2(C)C` (stereo not drawn): -25.8%.
For `COc1ccc(N(CC(=O)NCc2ccccc2)S(=O)(=O)c2c(C)nn(C)c2C)cc1`, the inhibition is -15.5%.
With `CCCCCCc1cc2cc(C(N)=O)c(=N)oc2cc1O` the figure was 12.9%.
Consider `CC(C)C(NS(=O)(=O)c1cccc2nsnc12)C(=O)NC1CCCCC1` (stereo not drawn), for which the inhibition is -5.2%.
Turning to `COCCCNC(=S)NNC(=O)Cn1nc(C)c(Br)c1C`, the inhibition was 0.3%.
As for `NC(=O)c1cc2cc(Cl)ccc2oc1=Nc1cccc(C(F)(F)F)c1`, the inhibition was -9.4%.
With `Nc1[nH]n2c(=O)cc(-c3ccccc3)nc2c1N=Nc1ccc(S(N)(=O)=O)cc1` the figure was -26%.
With `Nc1c(-c2ccccc2)c(CSc2nc3ccccc3[nH]2)nn1-c1cccc(C(=O)O)c1`, the inhibition is -21.3%.
Take `COc1ccccc1N1Cc2ccc(OC)c(OC)c2C1=O`: the inhibition was -5.2%.
The same measure for `O=C(Nc1cccc(-c2nnc(-c3ccccc3)o2)c1)C1CCCCC1`: 30.6% (active); for `N#Cc1ccc(-c2nc3ccccc3nc2-c2ccccc2)cc1C#N`: 1.3%.
With `COc1ccc(CNC(=O)C2(CC(=O)NC(C)(C)C)CCCC2)cc1` the figure was 4.9%; with `CCOc1ccc2nc(C)cc(Nc3ccc(N4CCOCC4)cc3)c2c1`, -31.4%.
With `Cc1cccc(C(=O)N=c2sccn2C)c1[N+](=O)[O-]` the figure was -69.7%.
With `CCN1CCN(C(=O)Cn2nc(C)c3sc4ccccc4c3c2=O)CC1`, the inhibition is -12.8%.
As for `CSc1ccc(S(=O)(=O)N2CCC(C(=O)NCCN3CCOCC3)CC2)cc1`, the inhibition is -17.3%.
With `CCOC(=O)c1ccc(NS(=O)C23CC4CC(CC(C4)C2)C3)cc1` (stereo not drawn) the figure was -39.1%.
The same measure for `CCCC(=O)OC/C(O)=C(\C#N)c1nc2ccccc2[nH]1`: 105% (active); for `CNc1ccccc1C(C)(C)c1cc(-c2cccc([N+](=O)[O-])c2)no1`: -54.1%.
The same measure for `COc1ccc(C(=O)C2CCN(CC(=O)Nc3ccc(OC)cc3OC)CC2)cc1`: -10.7%; for `Fc1cccc(CN2CCN(Cc3nc(CCc4ccccc4)no3)CC2)c1`: -21.1%; for `O=C(Nc1ccc(Br)c(C(F)(F)F)c1)c1ccccc1`: 7.5%.
On to `Cc1ccc(C(=O)NC(=S)NNS(=O)(=O)c2ccc(C)cc2)cc1`, for which the inhibition is -34.4%.
The same measure for `CC[n+]1c(-c2ccccc2)csc1Nc1c(C)n(C)n(-c2ccccc2)c1=O`: -17.7%; for `CCSC1=C(C#N)C2(CCCCC2)C(C#N)C(=O)N1` (stereo not drawn): -3.2%; for `O=C(CSCc1cnn(-c2ccccc2)c1-n1cccc1)NCc1cccnc1`: 60.7% (active).
With `C=CCOc1c(CNC2CCCC2)cc(Cl)cc1OC` the figure was -19.3%; with `CCn1cc([N+](=O)[O-])c(C(=O)N2N=C(c3ccc4ccccc4c3)CC2c2ccccc2O)n1` (stereo not drawn), -40.2%; with `CCC(C(=O)OC(C)C(=O)Nc1ccc(Cl)cn1)c1ccccc1` (stereo not drawn), -32.2%.
In the case of `C/C=C(/C)C(=O)OC(C)(C)[C@@H]1Cc2c(ccc3ccc(=O)oc23)O1`, the inhibition is -44.4%.
`C/C(=N/OCC(=O)NCCCCCCNC(=O)CO/N=C(/C)c1cccs1)c1cccs1`: the inhibition is -2.7%.
For the compound `CC1CN(Cc2ccccc2)c2ccccc2NC1=S` (stereo not drawn), the inhibition is 108% (active).
With `CC(=O)c1c2c3c(c(Br)ccc3n(C)c1=O)C(=O)c1ccccc1-2`, the inhibition was -3.8%.
On to `Cc1ccc(N(CCC#N)C(=O)CSc2ccc3c(c2)OCCO3)cc1`, for which the inhibition is 3.9%.
The same measure for `Cc1cc(OCCCCn2ccnc2)cc(C)c1Cl`: -18.7%; for `O=C(Nc1ccc2oc(-c3ccncc3)nc2c1)c1ccc([N+](=O)[O-])o1`: 22.8%; for `Cc1sc(NC(=O)CCl)c(C(=O)c2ccccc2)c1C`: 60.9% (active).
Consider `CCOC(=O)Cn1c(=O)oc2cc(S(=O)(=O)N(C)c3ccc(OC)cc3)ccc21`, for which the inhibition is 3.5%.
The same measure for `CCOc1cc2[nH]c(=O)n(CCCN3CCCC3=O)c(=O)c2cc1OCC`: 0.4%; for `Cc1ccccc1Oc1nc2ccccn2c(=O)c1/C=C(\C#N)C(=O)Nc1c(C)n(C)n(-c2ccccc2)c1=O`: -32.9%; for `O=S(=O)(Nc1cccc(-c2cn3cccnc3n2)c1)c1ccccc1`: 36.4%.
Turning to `CC(=O)OC(C(=O)NC1CCCCC1)c1ccccc1F` (stereo not drawn), the inhibition was -33.2%.
The same measure for `COc1ccc(NC(=O)C(Cl)=C(Cl)Cl)cn1`: 30.7%; for `Cc1cccc(C)c1-n1nnnc1S(=O)(=O)Cc1ccccc1Cl`: -16.2%.
With `C=CCc1ccc(O)c(-c2ccc(O)c(CC=C)c2)c1` the figure was -6.9%.

For orientation: inhibition means the change of the read-out against control, counted positive when it falls.
